PubChem BioAssay (NCATS)
Records with an inconclusive call do not appear. Calls of active or inactive are those of the source. The call rests on the fitted dose curve.

Experiment: Cell Viability - SK-N-SH (AID 435);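 further: compound exposure lasted 40 h at 37 °C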
Conditions: SK-N-SH neuroblastoma cell viability qHTS
Description: NIH Chemical Genomics Center [NCGC]
NIH Molecular Libraries Screening Centers Network [MLSCN]
National Institutes of Environmental Health Sciences [NIEHS]
National Toxicology Program [NTP]
We have developed a 1536-well cell-based assay for quantitative high throughput screening (qHTS) against a number of cell lines to determine in vitro cytotoxicity of small molecules. This particular assay uses the SK-N-SH cell line which is derived from human neuroblastoma.
NCGC Assay Protocol Summary:
The CellTiter-Glo luminescent cell viability assay (Promega) is a homogeneous method to measure the number of viable cells in culture. The end point readout of this assay is based on quantitation of intracellular ATP, an indicator of metabolic activity, using the luciferase reaction. Luciferase catalyzes the oxidation of beetle Luciferin to oxyluciferin and light in the presence of ATP. The luminescent signal is proportional to amount of ATP present.
Using the CellTiter-Glo luminescent cell viability assay, the amount of cellular ATP was measured in the SK-N-SH cell line with complete culture medium following compound treatment for 40 hours. The assay was performed in opaque white Kalypsys 1536-well plates. In the screen, tamoxifen and doxorubicin were used as positive controls. Library compounds were measured for their ability to cause acute toxicity in the cell line, as reflected by a decrease in intracellular ATP levels, in a concentration-dependent manner. Data were normalized to the controls for basal activity (DMSO only) and 100% inhibition (100 uM tamoxifen). AC50 values were determined from concentration-response data modeled with the standard Hill equation.
qHTS protocol fo CellTiter Glo SK-N-SH cellular assay
[Step] [Parameter] [Value] [Description]
1. Reagent; 5 uL; 1500 SK-N-SH cells/well
2. Time; 5 hr; 37 °C incubation
4. Controls; 23 nL; Tamoxifen 0.34 uM to 100 uM & Doxorubicin 0.02 nM to 100 uM
5. Time; 40 hr; 37 °C incubation
6. Reagent; 5 uL; CellTiter Glo reagent
7. Time; 20 min; Room Temperature
8. Detection; Luminescence; Viewlux plate reader
Keywords: cell viability, cytotoxicity, SK-N-SH cell line, luminescence, NTPHTS, NTPHTS_NCGC, NIEHS, EPA, DSSTox, MLSMR, MLSCN, NIH Roadmap, qHTS, NCGC
Potency means the concentration at half of the fitted maximal effect.

Structure (SMILES) | Potency
C1CCCNCC1 | > 92 µM (inactive)
C[C@@H]1CC2(OC(O)[C@]3(C)O[C@H]23)O[C@H]2C[C@@]3(C)[C@@H]4CC[C@H]5C(C)(C)C(O[C@@H]6OC[C@@H](O)[C@H](O)[C@H]6O)CC[C@@]56C[C@@]46CC[C@]3(C)[C@@H]12 (stereo not given in full) | > 92 µM (inactive)
CCOC(=O)C1OC1c1ccccc1 (stereo not given) | > 92 µM (inactive)
O=Nc1ccc(Nc2ccccc2)cc1 | 11.5 µM (active)
c1c[nH]cn1 | > 92 µM (inactive)
c1ccc(CSCc2ccccc2)cc1 | > 92 µM (inactive)
C/C(Cl)=C/CCl | > 92 µM (inactive)
O=C1OC(=O)c2ccccc21 | > 92 µM (inactive)
CCCCCCN | > 92 µM (inactive)
Cc1cc(=O)oc2cc(O)cc(O)c12 | > 92 µM (inactive)
c1ccc(Nc2cccc3ccccc23)cc1 | > 92 µM (inactive)
Cc1ccccc1OCC1CO1 (stereo not given) | > 92 µM (inactive)
CCNC(=S)NCC | > 92 µM (inactive)
O=C(O)c1ccc([N+](=O)[O-])cc1 | > 92 µM (inactive)
Cc1ccc(S(N)(=O)=O)cc1 | > 92 µM (inactive)
CC(/C=C/C=C(C)/C=C/C(=O)O)=C\C=C\C=C(C)\C=C\C=C(C)\C=C\C(=O)O | > 92 µM (inactive)
Brc1cc(Oc2cc(Br)c(Br)c(Br)c2Br)c(Br)c(Br)c1Br | > 92 µM (inactive)
CCCCC(CC)COP(=O)(OCC(CC)CCCC)OCC(CC)CCCC (stereo not given) | > 92 µM (inactive)
CCCCOC(=O)COc1ccc(Cl)cc1Cl | > 92 µM (inactive)
CCOc1ccc2nc(N)sc2c1 | > 92 µM (inactive)

Structure (SMILES) | Potency
O=[N+]([O-])c1cccc(I)c1 | > 92 µM (inactive)
Cc1c(N)cccc1Cl | > 92 µM (inactive)
Brc1ccc(-c2ccccc2)cc1 | > 92 µM (inactive)
CC(=O)CC(=O)Nc1ccccc1 | > 92 µM (inactive)
COc1ccc(C)cc1N | > 92 µM (inactive)
CCCCNCC | > 92 µM (inactive)
CC(=O)OC(C(=O)c1ccccc1)c1ccccc1 (stereo not given) | > 92 µM (inactive)
c1ccncc1 | > 92 µM (inactive)
Nc1ccc(N=Nc2ccccc2)c(N)c1 | > 92 µM (inactive)
COc1ccc([N+](=O)[O-])cc1N | > 92 µM (inactive)
C=CC(=O)CC | > 92 µM (inactive)
Brc1cc(Br)c(Oc2cc(Br)c(Br)cc2Br)cc1Br | > 92 µM (inactive)
OCC(CBr)(CBr)CBr | > 92 µM (inactive)
CCCCCCc1ccc(-c2ccc(C#N)cc2)cc1 | > 92 µM (inactive)
C=CC(=O)OCCCCCCOC(=O)C=C | 50.2 µM (active)
Oc1c(Cl)cc(Cl)c(Cl)c1Cl | > 92 µM (inactive)
CCCCC(CC)COCCCN (stereo not given) | > 92 µM (inactive)
Nc1cc(C(=O)O)c(O)c(S(=O)(=O)O)c1 | > 92 µM (inactive)
C[Si](C)(C)Cl | > 92 µM (inactive)
CC/C=C/C/C=C/C/C=C/CCCCCCCC(=O)OCC | > 92 µM (inactive)
